# The supplement of paper PMC7156485
# What was measured:
# Settings in all cases: concentration: 10 µM; 24 h
# TDF [1] = assay: H1.0 immunofluorescence intensity relative to DMSO (% of DMSO); higher = stronger H1.0 induction, active = 120 or more
# In short: (§1)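 Treatment: HCC1569 and TDF cells, 800 per well in 384-well plates with RPMI and 10% FBS, were given compounds at 10 µM for 24 h at 37 °C, in triplicate. Readout: after 3.7% formaldehyde fixation, cells were stained with a rabbit anti-H1.0 antibody, an AlexaFluor 647 secondary and DAPI. Reported values are H1.0 nuclear intensity or cell number as percent of the plate control, taken as the median of replicates, with positional smoothing for HCC1569.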
# HCC1569 [2] = assay: H1.0 immunofluorescence intensity relative to DMSO (% of DMSO); higher = stronger H1.0 induction, active = 140 or more
# In short: as §1
# HCC1569 [3] = assay: cell number relative to DMSO (% of DMSO); higher = more cells (less growth inhibition / toxicity)
# In short: as §1
# TDF [4] = assay: as above
# In short: as §1
# 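Throughout, for H1.0 immunofluorescence intensity relative to DMSO: TDF is a line of transformed human dermal fibroblasts of mesenchymal origin.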
# 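Throughout, for cell number relative to DMSO: TDF denotes transformed human dermal fibroblasts of mesenchymal origin.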
SMILES,H1.0 immunofluorescence intensity (TDF [1]),H1.0 immunofluorescence intensity (HCC1569 [2]),cell number (HCC1569 [3]),cell number (TDF [4])
COc1ccc(CCN(C)CCCC(C#N)(c2ccc(OC)c(OC)c2)C(C)C)cc1OC (stereo unspecified) [Verapamil],90.6 (inactive),98.6 (inactive),–,–
Nc1ncnc2c1nc(N)n2[C@@H]1O[C@H](CO)[C@@H](O)[C@H]1O,–,76.3 (inactive),25.5,2.02
CCCCCC=CCC=CCC=CCCCCCCC(=O)O [Dihomo-γ-linolenic acid],96.3 (inactive),97.7 (inactive),99.6,98.6
COc1cc2ncnc(Nc3ccc(Oc4ccccc4)cc3)c2cc1OC [Src Kinase Inhibitor I],106 (inactive),147 (active),88.6,94.7
Cl.Cl.NCCCCN [Putrescine dihydrochloride],94.1 (inactive),98.2 (inactive),102,118
CCC(C)(C)C(=O)OC1CC(C)C=C2C=CC(C)C(CCC3CC(O)CC(=O)O3)C21 (stereo unspecified) [Simvastatin],120 (inactive),106 (inactive),–,–
c1cc(-c2cnn3cc(-c4ccc(N5CCNCC5)cc4)cnc23)c2cccnc2c1,–,100 (inactive),22.7,0.96
O=S(=O)(NCc1cccc2ccccc12)c1cc(Cl)c(Oc2cccc(N3CCNCC3)c2)s1,–,122 (inactive),8.55,0.28
C=CC[C@H](N)C(=O)O [L-allylglycine],95.9 (inactive),92.4 (inactive),101,99.3
"C=CC(=O)N1C/C(=C\c2ccc([N+](=O)[O-])cc2)C(=O)/C(=C/c2ccc([N+](=O)[O-])cc2)C1 [1-acryloyl-3,5-bis((E)-4-nitrobenzylidene)piperidin-4-one]",–,145 (active),17.5,0.39
NC(=O)Nc1cc(-c2cccc(F)c2)sc1C(=O)NC1CCCNC1 (stereo unspecified),–,60.3 (inactive),19.9,1.8
Cc1c(C(=O)NN2CCCCC2)nn(-c2ccc(Cl)cc2Cl)c1-c1ccc(I)cc1,92 (inactive),96.5 (inactive),–,–
CCN(CC)CCCCNc1ncc2cc(-c3c(Cl)cccc3Cl)c(NC(=O)NC(C)(C)C)nc2n1,104 (inactive),115 (inactive),63.1,84.5
